Here are results for 18 compounds from PubChem BioAssay (NCATS).

SMILES strings stand for the structures. Records with an inconclusive call do not appear. The source made the active and inactive calls. Calls come from the whole dose curve; as a rule, active = well fitted inhibition curve with a large enough effect; inconclusive = small, poorly fitted or top-dose-only effect; inactive = flat fitted curve, though single readings scatter.

Chain of Calcium and integrin-binding protein 1 (Homo sapiens) (Q99828 whole entry, looked up): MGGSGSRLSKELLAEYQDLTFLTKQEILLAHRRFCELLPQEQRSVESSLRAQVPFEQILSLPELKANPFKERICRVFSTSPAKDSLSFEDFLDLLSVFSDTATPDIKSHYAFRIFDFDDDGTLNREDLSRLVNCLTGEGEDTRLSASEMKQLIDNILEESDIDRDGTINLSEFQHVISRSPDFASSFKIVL

In the assay the target is Calcium and integrin-binding protein 1 (Homo sapiens) (UniProt Q99828). Briefly: Primary qHTS for Identification of Calcium Integrin Binding Protein 1 (CIB1) Competitor (AID 1508620).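 Note: GST tagged CIB1 binding a fluorescein labelled alphaIIb integrin peptide tracer; top concentration of the series differs between compounds.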 To be noted: CIB1-GST / FITC-alphaIIb peptide fluorescence polarization; series mostly up to 114 µM. In short, it runs like this:
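CIB1-GST (1 uM final) and compound incubated 15 min at room temperature before adding FITC-alphaIIb peptide tracer (100 nM final). Competition for binding read by fluorescence polarization (ex 480, em 540) after another 15 min at room temperature.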
(In general: In qHTS, concentration-response curves come from the screen itself.)
Regarding `O=C1CCCC2=C1C(c1[nH]ncc1Cl)N=C(Nc1nc3ccc(F)cc3o1)N2` (stereo not drawn), the outcome was inactive. `CCOc1ccc(CCNC(=O)c2cc3ccccc3n2CCN2CCOCC2)cc1OCC`: the result was inactive. As for `N#Cc1ccc(NC(=O)Nc2nnc(-c3ccncc3)s2)cc1C(F)(F)F`, the result was inactive. The result for `Cc1nn2c(=O)cc(N3CCNCC3)nc2s1` reads “inactive”.

Take `CCOc1ccc(CCNC(=O)c2cc3sccc3n2CCN(C)C)cc1OCC`: the outcome was inactive. The value for `COc1cccc(CNc2ccc(C(=O)Nc3nccs3)cc2)c1O` was “inactive”. The result for `Cn1cc(Cl)c(C2N=C(Nc3nc4ccccc4o3)NC3=C2C(=O)CCC3)n1` (stereo not drawn) reads “inactive”; that for `CCc1nn2c(=O)c(F)c(N3CCNCC3)nc2s1`, “inactive”. The value for `Cn1cc(Br)c(C2N=C(Nc3nc4ccccc4o3)NC3=C2C(=O)CCC3)n1` (stereo not drawn) was “inactive”; that for `COc1cccc(CNc2ccc(S(=O)(=O)Nc3nccs3)cc2)c1OC` was “inactive”. On to `Cc1cccc2nc(NC3=NC(c4[nH]ncc4Cl)C4=C(CCCC4=O)N3)oc12` (stereo not drawn), for which the result was inactive. The result for `CN1CC[C@@]2(C)c3cc(O)ccc3N(C)C2O1` (stereo partly drawn) reads “inactive”; that for `N#Cc1nc(-c2cccc3ccccc23)oc1NCc1ccccc1`, “inactive”; that for `CCOc1ccc(CCNC(=O)c2cc3cccnc3n2Cc2cccc(C)n2)cc1OCC`, “inactive”. The value for `CC(=O)Nc1ncc(S(=O)(=O)N2CCOCC2)s1` was “inactive”; that for `C[n+]1cc(P(=S)(c2ccccc2)c2ccccc2)n2ccccc21` was “inactive”.

Turning to `CCOc1ccc(CCNC(=O)c2cc3sccc3n2Cc2ccc(F)cc2F)cc1OCC`, the result was inactive. For the compound `CCOc1ccc(CCNC(=O)c2cc3cnccc3n2Cc2cccc(C)n2)cc1OCC`, the outcome was inactive.
